Experiment [1] has as its target T1, Casein kinase II (Homo sapiens) (UniProt P67870+P68400+P19784). Conditions: at 1 µM.
Experiment [2] has as its target T1, Casein kinase II (Homo sapiens). The note with it: at 10 µM.
Experiment [3] concerns the target Casein kinase II subunit alpha' (Homo sapiens) (UniProt P19784). Conditions: at 1 µM.
The target is the same in experiment [4]. Conditions: at 10 µM.
For experiment [5], the target named is Dual specificity protein kinase CLK2 (Homo sapiens) (UniProt P49760). Conditions: at 1 µM.
Sequence of Dual specificity protein kinase CLK2 (Homo sapiens) (P49760 whole entry, looked up): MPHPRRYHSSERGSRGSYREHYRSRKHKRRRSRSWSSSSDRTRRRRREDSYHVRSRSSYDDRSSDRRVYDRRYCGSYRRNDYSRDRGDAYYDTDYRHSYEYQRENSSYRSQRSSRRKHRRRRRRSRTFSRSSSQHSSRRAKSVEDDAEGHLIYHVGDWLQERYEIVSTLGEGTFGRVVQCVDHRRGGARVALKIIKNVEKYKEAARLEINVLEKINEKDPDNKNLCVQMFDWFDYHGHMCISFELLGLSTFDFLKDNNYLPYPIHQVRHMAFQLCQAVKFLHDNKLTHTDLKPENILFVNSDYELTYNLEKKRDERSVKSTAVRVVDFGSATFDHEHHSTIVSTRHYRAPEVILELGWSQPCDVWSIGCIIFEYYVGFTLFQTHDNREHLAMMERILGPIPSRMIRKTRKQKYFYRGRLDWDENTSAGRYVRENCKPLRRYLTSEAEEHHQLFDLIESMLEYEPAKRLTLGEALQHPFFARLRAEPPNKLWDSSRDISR
For experiment [6] the target is unchanged. The note with it: at 10 µM.
Experiment [7] addresses Dual specificity protein kinase CLK3 (Homo sapiens) (UniProt P49761). The note with it: at 1 µM.
For experiment [8] the target is unchanged. The note with it: at 10 µM.
Experiment [9] has as its target Tyrosine-protein kinase CSK (Homo sapiens) (UniProt P41240). The note with it: at 1 µM.
For experiment [10] the target is unchanged. The note with it: at 10 µM.
Experiment [11] concerns the target Calcium/calmodulin-dependent protein kinase type 1 (Homo sapiens) (UniProt Q14012). The note with it: at 1 µM.
Experiment [12] shares this target. Conditions: at 10 µM.
The target of experiment [13] is Calcium/calmodulin-dependent protein kinase type II subunit beta (Homo sapiens) (UniProt Q13554). Conditions: at 1 µM.
Sequence of Calcium/calmodulin-dependent protein kinase type II subunit beta (Homo sapiens) (Q13554 whole entry): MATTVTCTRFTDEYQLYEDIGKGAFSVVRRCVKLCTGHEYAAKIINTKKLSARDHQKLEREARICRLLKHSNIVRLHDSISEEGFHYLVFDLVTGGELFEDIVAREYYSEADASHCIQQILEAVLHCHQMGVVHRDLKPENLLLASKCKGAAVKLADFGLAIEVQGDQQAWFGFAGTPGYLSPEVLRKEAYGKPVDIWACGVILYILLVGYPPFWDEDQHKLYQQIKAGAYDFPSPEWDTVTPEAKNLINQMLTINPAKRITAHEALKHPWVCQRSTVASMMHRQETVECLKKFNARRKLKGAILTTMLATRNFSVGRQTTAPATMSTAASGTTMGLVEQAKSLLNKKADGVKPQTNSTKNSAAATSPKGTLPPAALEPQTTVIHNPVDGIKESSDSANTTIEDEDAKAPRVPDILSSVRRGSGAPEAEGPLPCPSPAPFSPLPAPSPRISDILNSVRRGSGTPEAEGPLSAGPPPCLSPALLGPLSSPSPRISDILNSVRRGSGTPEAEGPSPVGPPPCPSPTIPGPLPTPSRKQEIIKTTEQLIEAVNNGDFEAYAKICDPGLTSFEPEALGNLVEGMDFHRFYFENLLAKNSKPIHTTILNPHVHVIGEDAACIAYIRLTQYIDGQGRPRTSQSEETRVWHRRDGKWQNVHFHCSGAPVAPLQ
The target is the same in experiment [14]. Conditions: at 10 µM.
For experiment [15], the target named is Calcium/calmodulin-dependent protein kinase type II subunit gamma (Homo sapiens) (UniProt Q13555). The note with it: at 1 µM.
Sequence of Calcium/calmodulin-dependent protein kinase type II subunit gamma (Homo sapiens) (Q13555 whole entry): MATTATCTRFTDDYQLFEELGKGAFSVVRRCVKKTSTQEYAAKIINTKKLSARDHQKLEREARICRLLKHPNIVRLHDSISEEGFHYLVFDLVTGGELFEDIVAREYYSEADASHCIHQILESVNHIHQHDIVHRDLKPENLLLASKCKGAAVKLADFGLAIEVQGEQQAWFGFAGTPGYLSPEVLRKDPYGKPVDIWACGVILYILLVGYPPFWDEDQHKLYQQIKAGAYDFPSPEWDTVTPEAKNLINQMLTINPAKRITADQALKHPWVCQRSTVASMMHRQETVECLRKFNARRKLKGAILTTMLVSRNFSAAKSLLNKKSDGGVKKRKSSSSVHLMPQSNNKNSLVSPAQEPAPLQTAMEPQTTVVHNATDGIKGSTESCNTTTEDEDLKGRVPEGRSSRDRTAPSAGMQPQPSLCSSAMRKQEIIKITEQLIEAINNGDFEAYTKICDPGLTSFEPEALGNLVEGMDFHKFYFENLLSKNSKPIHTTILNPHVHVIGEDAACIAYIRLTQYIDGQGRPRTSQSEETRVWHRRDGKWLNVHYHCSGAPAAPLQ
The target is the same in experiment [16]. The note with it: at 10 µM.
Experiment [17] has as its target Calcium/calmodulin-dependent protein kinase type II subunit delta (Homo sapiens) (UniProt Q13557). The note with it: at 1 µM.
Experiment [18] shares this target. The note with it: at 10 µM.
In experiment [19] the target is T2, Calcium/calmodulin-dependent protein kinase type IV (Homo sapiens) (UniProt Q16566).
T2 sequence (whole entry): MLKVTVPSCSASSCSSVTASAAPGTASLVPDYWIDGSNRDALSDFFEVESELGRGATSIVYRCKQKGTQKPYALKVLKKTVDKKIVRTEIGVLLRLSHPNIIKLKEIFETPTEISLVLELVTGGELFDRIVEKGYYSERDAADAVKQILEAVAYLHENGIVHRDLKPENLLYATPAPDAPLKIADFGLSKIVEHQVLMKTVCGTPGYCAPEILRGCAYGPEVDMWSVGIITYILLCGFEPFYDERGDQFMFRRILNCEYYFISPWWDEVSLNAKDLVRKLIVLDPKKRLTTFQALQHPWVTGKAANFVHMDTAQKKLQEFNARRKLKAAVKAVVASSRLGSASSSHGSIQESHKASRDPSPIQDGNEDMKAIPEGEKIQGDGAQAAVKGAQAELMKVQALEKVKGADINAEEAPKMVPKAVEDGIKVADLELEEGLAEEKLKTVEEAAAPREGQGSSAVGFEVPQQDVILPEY
Conditions: at 1 µM.

Experiment [20] has as its target T2, Calcium/calmodulin-dependent protein kinase type IV (Homo sapiens). Conditions: at 10 µM.

Sequence of Calcium/calmodulin-dependent protein kinase type 1 (Homo sapiens) (Q14012 whole entry, looked up): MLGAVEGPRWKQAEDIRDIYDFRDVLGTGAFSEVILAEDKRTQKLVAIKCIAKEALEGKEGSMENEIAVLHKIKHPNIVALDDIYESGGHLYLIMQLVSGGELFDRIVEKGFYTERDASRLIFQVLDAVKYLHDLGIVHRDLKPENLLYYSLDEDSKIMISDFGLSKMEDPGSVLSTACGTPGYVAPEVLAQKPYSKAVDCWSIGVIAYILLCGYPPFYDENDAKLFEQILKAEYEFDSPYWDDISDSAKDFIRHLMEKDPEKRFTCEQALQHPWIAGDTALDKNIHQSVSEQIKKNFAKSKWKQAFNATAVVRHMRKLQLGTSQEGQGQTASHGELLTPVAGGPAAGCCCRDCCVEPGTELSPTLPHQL
Sequence of Tyrosine-protein kinase CSK (Homo sapiens) (P41240 2-450 limits assumed): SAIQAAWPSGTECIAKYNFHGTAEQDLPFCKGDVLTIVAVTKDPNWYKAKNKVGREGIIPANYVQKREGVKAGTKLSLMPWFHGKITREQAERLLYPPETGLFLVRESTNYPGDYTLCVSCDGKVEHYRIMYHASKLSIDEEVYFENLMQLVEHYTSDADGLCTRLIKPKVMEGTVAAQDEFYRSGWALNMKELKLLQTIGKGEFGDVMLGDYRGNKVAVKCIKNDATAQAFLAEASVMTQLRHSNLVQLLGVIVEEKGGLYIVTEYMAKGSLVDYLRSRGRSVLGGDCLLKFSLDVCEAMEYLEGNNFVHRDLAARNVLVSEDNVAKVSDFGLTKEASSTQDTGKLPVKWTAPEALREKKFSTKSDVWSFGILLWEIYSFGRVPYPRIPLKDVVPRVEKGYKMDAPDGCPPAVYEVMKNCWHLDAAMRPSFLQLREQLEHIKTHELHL
Sequence of Calcium/calmodulin-dependent protein kinase type II subunit delta (Homo sapiens) (Q13557 whole entry): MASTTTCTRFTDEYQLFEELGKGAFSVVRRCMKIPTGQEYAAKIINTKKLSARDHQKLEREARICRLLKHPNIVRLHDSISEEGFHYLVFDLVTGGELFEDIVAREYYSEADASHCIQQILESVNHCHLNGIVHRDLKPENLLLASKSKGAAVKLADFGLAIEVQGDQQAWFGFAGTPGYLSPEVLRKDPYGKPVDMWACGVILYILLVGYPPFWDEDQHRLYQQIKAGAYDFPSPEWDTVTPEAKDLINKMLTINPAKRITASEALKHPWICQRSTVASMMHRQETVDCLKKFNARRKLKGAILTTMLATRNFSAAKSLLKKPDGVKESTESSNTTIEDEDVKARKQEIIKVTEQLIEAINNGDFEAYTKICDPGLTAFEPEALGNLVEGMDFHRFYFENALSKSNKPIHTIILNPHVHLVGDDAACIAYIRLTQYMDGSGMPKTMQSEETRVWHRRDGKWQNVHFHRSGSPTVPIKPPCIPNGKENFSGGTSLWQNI
Sequence of Dual specificity protein kinase CLK3 (Homo sapiens) (P49761 whole entry, looked up): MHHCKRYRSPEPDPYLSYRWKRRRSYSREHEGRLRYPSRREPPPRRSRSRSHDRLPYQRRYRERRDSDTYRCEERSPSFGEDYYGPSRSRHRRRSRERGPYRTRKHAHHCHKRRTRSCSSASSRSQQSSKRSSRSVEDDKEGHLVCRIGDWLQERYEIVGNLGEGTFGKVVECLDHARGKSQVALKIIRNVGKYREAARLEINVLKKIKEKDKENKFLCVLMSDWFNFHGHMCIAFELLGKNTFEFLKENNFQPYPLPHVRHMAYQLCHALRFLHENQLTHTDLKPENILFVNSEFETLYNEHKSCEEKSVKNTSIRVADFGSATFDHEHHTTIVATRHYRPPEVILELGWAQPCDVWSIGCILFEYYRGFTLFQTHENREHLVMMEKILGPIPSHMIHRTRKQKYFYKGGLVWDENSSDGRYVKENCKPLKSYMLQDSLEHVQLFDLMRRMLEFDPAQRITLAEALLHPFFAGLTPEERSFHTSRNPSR
T1 sequence (P19784 whole entry, looked up): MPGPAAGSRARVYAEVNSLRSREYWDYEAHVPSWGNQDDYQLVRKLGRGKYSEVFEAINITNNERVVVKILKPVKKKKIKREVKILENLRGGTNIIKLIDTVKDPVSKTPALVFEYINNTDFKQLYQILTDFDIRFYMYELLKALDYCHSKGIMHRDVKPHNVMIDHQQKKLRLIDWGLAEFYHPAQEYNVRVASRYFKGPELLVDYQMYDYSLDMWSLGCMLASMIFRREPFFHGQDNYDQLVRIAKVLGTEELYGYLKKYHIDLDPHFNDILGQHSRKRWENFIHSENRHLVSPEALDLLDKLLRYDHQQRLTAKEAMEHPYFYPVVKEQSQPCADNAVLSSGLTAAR
T1 sequence (P67870 whole entry, looked up): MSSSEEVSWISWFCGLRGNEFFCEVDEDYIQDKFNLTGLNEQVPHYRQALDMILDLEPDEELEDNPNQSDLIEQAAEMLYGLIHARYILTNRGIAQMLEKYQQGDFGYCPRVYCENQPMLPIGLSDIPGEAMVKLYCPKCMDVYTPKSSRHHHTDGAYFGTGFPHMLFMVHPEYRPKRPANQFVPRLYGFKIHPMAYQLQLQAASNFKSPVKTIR
T1 sequence (P68400 whole entry, looked up): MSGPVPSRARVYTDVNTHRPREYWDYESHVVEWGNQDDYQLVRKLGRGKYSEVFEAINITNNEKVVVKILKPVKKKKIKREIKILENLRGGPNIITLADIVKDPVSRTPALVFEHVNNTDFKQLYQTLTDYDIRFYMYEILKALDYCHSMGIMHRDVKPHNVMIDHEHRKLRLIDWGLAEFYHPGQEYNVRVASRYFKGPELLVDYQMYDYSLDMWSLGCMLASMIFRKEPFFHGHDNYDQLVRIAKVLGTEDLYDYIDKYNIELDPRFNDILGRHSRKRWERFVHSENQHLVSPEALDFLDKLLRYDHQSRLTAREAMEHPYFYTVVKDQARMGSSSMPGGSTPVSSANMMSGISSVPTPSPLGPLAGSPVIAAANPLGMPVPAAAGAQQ
Sequence of Casein kinase II subunit alpha' (Homo sapiens) (P19784 whole entry, looked up): as the sequence (P19784 whole entry, looked up) above

By residual activity is commonly meant the signal under treatment as a percentage of the control signal. On to `CCOc1cc2ncnc(Nc3cccc(Br)c3)c2cc1OCC`, for which the residual activity worked out at 89% in experiment [1]; 104% in [2]; 113% in [3]; 95% in experiment [4]; 102% in [5]; 68% in experiment [6]. For the same molecule, the residual activity in experiment [7] was 92%; in experiment [8], 59%; in [9], 95%; in experiment [10], 66%; in [11] it was 107%; in experiment [12], 84%. Also, the residual activity in experiment [13] turned out to be 91%; in [14], 64%; in experiment [15], 82%; in [16] it was 40%; in experiment [17], 85%; in [18], 38%. Further, the values for the residual activity in experiment [19] and in experiment [20] were 97% and 93%, respectively.

As to `COc1ccc(CNc2nc(N(CCO)CCO)nc3c2ncn3C(C)C)cc1`, the residual activity is 96% in experiment [1]; 101% in experiment [2]; 100% in experiment [3]; 107% in experiment [4]; 48% in [5]; 18% in experiment [6]. The residual activity in experiment [7] came to 87%; in [8], 62%; in experiment [9], 106%; in experiment [10] it was 96%; in experiment [11], 85%; in [12] it was 55%. For the same molecule, the residual activity in experiment [13] came to 89%; in experiment [14], 55%; in experiment [15], 99%; in experiment [16] it was 63%; in experiment [17], 92%; in experiment [18] it was 54%. In addition, the residual activity was 113% in experiment [19] and 78% in experiment [20].

`O=C(Nc1cccc(Nc2cc(Nc3cccc(C(F)(F)F)c3)ncn2)c1)C1CC1`: the residual activity is 107% in experiment [1]; 104% in experiment [2]; 114% in experiment [3]; 103% in [4]; 99% in experiment [5]; 101% in experiment [6]. Further, the residual activity stood at 89% in [7]; 32% in experiment [8]; 114% in [9]; 96% in [10]; 114% in [11]; 57% in [12]. Further, the residual activity in experiment [13] turned out to be 91%; in [14], 86%; in [15] it was 98%; in experiment [16], 74%; in experiment [17], 97%; in experiment [18], 67%. The residual activity stood at 116% in experiment [19] and 94% in [20].

As for `NC(=O)c1ccc2[nH]c(-c3ccc(Oc4ccc(Cl)cc4)cc3)nc2c1`, the residual activity in experiment [1] is 100%; in experiment [2], 92%; in experiment [3], 92%; in experiment [4], 102%; in experiment [5], 101%; in experiment [6] it was 104%. In addition, the residual activity was found to be 89% in experiment [7]; 82% in experiment [8]; 105% in experiment [9]; 102% in experiment [10]; 94% in experiment [11]; 92% in [12]. Besides, the residual activity in experiment [13] was 87%; in [14], 43%; in [15], 92%; in [16], 58%; in [17], 91%; in experiment [18] it was 61%. In addition, the residual activity in experiment [19] and in experiment [20] was 108% each time.

As for `COc1cc2ncnc(N3CCN(C(=O)Nc4ccc(Oc5ccccc5)cc4)CC3)c2cc1OC`, the residual activity in [1] is 87%; in [2], 105%; in experiment [3] it was 111%; in experiment [4], 65%; in experiment [5], 84%; in experiment [6], 55%. For the same molecule, the residual activity in experiment [7] was 64%; in experiment [8], 68%; in [9], 109%; in experiment [10], 113%; in experiment [11] it was 104%; in experiment [12], 97%. Moreover, the residual activity came out at 80% in [13]; 89% in [14]; 111% in experiment [15]; 100% in experiment [16]; 104% in [17]; 93% in experiment [18]. Further, the residual activity came out at 122% in experiment [19] and 97% in experiment [20].

For `COc1cccc(-c2cc(=O)c3ccccc3o2)c1N`, the residual activity turned out to be 94% in [1]; 96% in experiment [2]; 119% in experiment [3]; 106% in experiment [4]; 116% in experiment [5]; 105% in experiment [6]. Besides, the residual activity came to 90% in experiment [7]; 71% in experiment [8]; 104% in experiment [9]; 111% in experiment [10]; 97% in [11]; 82% in experiment [12]. Besides, the residual activity was 92% in experiment [13]; 87% in experiment [14]; 98% in experiment [15]; 98% in experiment [16]; 101% in [17]; 99% in [18]. Also, the residual activity in [19] and in experiment [20] was 108% each time.

In the case of `CNc1cc2c(Nc3cccc(Br)c3)ncnc2cn1`, the residual activity is 90% in experiment [1]; 89% in experiment [2]; 118% in experiment [3]; 96% in experiment [4]; 113% in experiment [5]; 98% in experiment [6]. Moreover, the residual activity is 95% in [7]; 33% in experiment [8]; 109% in [9]; 92% in [10]; 95% in [11]; 65% in experiment [12]. The residual activity in [13] is 87%; in [14], 51%; in experiment [15], 93%; in [16], 32%; in [17], 85%; in [18] it was 42%. The residual activity in [19] was 110%; in experiment [20], 56%.

(Values after ChEMBL document CHEMBL2218924, “A broad activity screen in support of a chemogenomic map for kinase signalling research and drug discovery” (Biochem J, 2013).)
